For test [1], the target named is Tyrosine-protein kinase SYK (Homo sapiens) (UniProt P43405). Conditions: at 10 µM.
The target in test [2] is T1, Mitogen-activated protein kinase kinase kinase 7 (Homo sapiens) (UniProt O43318).
T1 sequence (whole entry): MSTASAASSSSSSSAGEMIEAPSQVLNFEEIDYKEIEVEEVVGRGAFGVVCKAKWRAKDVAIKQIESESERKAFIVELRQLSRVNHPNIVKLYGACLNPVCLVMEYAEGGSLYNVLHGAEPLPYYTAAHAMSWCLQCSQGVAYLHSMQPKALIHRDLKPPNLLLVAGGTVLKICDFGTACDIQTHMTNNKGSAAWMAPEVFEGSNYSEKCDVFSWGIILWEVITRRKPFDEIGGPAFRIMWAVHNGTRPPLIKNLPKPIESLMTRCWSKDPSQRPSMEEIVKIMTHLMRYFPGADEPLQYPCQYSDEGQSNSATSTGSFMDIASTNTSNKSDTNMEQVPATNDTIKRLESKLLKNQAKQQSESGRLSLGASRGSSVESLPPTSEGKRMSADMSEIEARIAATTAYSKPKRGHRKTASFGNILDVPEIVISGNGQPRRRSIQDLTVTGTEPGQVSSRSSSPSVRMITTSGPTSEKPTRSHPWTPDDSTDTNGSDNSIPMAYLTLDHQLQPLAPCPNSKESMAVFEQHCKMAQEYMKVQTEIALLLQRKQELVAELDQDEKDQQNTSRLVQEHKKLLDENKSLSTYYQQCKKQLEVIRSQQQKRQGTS
Conditions: at 1 µM.

Test [3] addresses T1, Mitogen-activated protein kinase kinase kinase 7 (Homo sapiens). Conditions: at 10 µM.
Test [4] has as its target T2, Serine/threonine-protein kinase TAO1 (Homo sapiens) (UniProt Q7L7X3).
T2 sequence (whole entry): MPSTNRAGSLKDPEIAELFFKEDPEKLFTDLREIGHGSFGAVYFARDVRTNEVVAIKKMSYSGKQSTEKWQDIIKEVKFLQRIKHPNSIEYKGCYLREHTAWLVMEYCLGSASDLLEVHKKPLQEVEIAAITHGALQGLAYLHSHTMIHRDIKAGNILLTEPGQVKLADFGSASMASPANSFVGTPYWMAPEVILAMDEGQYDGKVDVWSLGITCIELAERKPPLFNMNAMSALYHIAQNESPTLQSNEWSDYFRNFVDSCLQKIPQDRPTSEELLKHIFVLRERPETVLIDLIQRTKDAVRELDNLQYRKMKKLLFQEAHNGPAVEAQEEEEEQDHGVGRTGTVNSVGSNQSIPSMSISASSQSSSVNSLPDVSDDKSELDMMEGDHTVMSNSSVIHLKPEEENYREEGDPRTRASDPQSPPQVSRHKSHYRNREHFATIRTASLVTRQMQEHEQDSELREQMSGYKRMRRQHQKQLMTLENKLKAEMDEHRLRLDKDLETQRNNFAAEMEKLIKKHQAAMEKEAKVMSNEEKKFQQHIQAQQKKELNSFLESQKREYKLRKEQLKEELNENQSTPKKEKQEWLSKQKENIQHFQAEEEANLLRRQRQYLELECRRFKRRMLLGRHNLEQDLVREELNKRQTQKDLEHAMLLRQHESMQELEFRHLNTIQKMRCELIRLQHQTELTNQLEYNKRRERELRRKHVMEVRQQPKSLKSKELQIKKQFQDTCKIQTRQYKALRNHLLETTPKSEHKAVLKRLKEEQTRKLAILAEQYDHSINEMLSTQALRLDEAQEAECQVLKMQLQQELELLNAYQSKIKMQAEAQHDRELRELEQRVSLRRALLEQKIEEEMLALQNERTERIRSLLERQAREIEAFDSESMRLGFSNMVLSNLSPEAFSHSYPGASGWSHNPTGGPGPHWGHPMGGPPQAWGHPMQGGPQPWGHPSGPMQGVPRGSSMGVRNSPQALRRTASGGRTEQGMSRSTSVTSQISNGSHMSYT
Conditions: at 1 µM.

The target of test [5] is T2, Serine/threonine-protein kinase TAO1 (Homo sapiens). Conditions: at 10 µM.
The target in test [6] is T3, Serine/threonine-protein kinase TAO3 (Homo sapiens) (UniProt Q9H2K8).
T3 sequence (whole entry): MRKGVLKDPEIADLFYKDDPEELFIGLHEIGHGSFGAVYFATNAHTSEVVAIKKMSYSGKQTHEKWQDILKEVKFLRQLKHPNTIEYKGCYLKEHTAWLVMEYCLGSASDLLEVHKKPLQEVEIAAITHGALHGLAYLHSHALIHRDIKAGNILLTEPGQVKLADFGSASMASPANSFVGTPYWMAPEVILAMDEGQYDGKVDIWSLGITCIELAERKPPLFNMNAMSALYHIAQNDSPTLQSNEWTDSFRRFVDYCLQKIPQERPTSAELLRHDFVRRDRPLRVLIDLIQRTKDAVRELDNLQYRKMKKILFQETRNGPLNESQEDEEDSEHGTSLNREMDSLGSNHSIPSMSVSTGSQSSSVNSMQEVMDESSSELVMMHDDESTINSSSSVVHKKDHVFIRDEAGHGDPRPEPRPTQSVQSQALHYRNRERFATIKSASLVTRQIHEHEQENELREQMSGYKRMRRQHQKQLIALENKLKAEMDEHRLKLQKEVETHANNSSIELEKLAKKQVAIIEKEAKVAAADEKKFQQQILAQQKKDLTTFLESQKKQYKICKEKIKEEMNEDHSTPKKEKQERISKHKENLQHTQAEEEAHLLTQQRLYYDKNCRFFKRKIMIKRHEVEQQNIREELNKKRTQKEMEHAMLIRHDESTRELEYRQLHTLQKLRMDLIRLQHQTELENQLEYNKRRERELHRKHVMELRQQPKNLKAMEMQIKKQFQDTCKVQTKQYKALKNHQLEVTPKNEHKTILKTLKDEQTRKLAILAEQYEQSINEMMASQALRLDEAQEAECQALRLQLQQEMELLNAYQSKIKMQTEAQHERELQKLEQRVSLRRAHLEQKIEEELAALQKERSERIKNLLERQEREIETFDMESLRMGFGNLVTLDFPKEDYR
Conditions: at 1 µM.

For test [7], the target named is T3, Serine/threonine-protein kinase TAO3 (Homo sapiens). The following applies: at 10 µM.
Test [8] has as its target T4, TGF-beta receptor type-1 (Homo sapiens) (UniProt P36897).
T4 sequence (whole entry): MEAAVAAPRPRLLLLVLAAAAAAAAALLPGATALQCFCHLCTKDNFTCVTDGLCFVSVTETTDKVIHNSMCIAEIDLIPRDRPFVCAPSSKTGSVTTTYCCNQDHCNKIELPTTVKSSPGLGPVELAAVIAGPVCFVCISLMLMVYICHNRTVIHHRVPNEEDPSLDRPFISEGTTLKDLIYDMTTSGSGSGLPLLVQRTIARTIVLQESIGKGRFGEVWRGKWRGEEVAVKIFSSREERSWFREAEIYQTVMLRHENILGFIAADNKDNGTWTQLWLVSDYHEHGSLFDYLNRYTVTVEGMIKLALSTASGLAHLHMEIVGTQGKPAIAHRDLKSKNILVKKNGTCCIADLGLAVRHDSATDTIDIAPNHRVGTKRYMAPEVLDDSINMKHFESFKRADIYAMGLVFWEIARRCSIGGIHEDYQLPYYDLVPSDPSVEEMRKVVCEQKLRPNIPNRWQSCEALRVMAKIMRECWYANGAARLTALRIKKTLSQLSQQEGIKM
The following applies: at 1 µM.

Test [9] concerns the target Insulin-like growth factor 1 receptor (Homo sapiens) (UniProt P08069). The following applies: at 1 µM.
The target is the same in test [10]. The following applies: at 10 µM.
Test [11] deals with T5, Inhibitor of nuclear factor kappa-B kinase subunit alpha (Homo sapiens) (UniProt O15111).
T5 sequence (whole entry): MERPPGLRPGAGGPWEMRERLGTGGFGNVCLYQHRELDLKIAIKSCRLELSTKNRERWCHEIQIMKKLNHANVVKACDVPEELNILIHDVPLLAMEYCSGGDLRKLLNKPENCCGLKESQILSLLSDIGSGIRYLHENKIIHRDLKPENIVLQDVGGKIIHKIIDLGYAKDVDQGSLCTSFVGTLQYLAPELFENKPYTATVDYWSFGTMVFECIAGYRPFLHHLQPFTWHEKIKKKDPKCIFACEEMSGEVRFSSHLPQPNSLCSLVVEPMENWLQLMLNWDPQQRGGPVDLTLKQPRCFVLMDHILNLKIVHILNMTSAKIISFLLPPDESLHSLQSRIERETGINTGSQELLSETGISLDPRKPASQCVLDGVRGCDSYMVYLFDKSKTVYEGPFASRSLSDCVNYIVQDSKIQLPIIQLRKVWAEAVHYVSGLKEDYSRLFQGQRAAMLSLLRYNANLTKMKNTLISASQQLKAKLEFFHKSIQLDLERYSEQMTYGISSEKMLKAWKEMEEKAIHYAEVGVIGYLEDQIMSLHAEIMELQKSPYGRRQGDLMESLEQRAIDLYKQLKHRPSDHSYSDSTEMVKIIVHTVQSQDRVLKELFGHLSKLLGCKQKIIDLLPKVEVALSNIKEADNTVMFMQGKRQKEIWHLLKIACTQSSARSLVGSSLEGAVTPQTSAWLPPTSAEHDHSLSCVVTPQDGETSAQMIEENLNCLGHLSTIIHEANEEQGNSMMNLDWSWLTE
The following applies: at 10 µM.

Test [12] addresses T6, Inhibitor of nuclear factor kappa-B kinase subunit beta (Homo sapiens) (UniProt O14920).
T6 sequence (whole entry): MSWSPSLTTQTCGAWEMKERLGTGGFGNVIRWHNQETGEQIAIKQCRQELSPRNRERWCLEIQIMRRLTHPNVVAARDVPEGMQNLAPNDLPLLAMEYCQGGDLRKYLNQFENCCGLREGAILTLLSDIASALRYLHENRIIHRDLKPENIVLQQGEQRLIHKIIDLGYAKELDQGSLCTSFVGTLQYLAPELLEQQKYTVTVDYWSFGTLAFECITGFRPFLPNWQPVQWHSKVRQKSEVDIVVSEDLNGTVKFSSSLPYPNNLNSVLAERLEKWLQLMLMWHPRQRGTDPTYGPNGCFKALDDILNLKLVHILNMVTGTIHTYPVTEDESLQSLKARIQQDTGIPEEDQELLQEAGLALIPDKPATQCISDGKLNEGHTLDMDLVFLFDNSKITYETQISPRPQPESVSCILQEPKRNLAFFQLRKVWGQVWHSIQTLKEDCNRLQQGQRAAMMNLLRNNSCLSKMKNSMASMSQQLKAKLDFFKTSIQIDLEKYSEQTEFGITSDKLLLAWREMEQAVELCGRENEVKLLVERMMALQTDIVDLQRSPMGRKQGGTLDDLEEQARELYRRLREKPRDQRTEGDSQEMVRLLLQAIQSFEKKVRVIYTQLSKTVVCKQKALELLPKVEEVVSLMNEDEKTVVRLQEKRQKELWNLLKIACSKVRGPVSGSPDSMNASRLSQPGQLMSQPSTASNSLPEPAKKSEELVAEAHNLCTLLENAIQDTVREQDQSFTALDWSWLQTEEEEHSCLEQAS
The following applies: at 1 µM.

Test [13] deals with T6, Inhibitor of nuclear factor kappa-B kinase subunit beta (Homo sapiens). Conditions: at 10 µM.

Chain of Insulin-like growth factor 1 receptor (Homo sapiens) (P08069 31-736 limits assumed): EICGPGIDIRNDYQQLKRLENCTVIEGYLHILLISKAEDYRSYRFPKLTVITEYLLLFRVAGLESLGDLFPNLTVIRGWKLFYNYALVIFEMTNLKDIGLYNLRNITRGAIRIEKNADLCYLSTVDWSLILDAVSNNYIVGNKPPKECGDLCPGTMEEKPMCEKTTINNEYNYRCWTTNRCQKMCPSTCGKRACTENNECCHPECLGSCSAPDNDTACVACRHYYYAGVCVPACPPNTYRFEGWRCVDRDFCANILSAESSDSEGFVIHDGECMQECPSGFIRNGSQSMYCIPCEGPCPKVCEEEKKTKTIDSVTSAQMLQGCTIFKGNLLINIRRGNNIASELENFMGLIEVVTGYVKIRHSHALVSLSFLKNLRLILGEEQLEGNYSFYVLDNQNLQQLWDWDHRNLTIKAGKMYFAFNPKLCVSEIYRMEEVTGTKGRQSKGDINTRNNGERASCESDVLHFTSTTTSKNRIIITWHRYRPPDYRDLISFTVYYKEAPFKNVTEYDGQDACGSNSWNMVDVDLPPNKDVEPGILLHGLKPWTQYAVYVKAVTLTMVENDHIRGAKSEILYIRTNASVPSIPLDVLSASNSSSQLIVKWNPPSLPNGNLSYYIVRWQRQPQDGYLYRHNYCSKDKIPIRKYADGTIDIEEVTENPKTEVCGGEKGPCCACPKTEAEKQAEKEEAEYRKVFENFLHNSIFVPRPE
Chain of Insulin-like growth factor 1 receptor (Homo sapiens) (P08069 741-1367 limits assumed): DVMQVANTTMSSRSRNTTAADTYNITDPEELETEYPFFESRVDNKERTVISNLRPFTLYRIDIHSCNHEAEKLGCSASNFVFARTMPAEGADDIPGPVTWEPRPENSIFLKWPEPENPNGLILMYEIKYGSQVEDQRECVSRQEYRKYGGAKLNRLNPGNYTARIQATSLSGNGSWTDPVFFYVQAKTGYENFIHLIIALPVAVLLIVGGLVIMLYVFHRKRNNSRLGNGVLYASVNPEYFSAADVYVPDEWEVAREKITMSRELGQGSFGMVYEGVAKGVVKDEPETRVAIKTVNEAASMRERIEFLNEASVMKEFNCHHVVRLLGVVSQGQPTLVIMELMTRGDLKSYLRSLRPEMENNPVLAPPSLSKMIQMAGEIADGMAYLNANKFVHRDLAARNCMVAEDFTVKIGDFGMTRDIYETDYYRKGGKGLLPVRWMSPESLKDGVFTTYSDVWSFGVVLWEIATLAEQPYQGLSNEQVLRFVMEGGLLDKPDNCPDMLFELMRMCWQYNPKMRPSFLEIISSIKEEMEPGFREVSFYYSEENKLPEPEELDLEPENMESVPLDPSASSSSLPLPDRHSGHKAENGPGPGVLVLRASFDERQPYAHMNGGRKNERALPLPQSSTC

For the compound `Nc1ncnc2c1cnn2-c1ccccc1`, the residual activity in test [1] is 92%; in [2], 89%; in test [3] it was 88%; in test [4], 94%; in test [5] it was 80%; in test [6] it was 100%. Further, the residual activity turned out to be 87% in test [7]; 92% in test [8]; 88% in test [9]; 76% in [10]; 85% in test [11]; 97% in test [12]. This compound also yielded a residual activity in [13] of 86%.

The values above are taken from ChEMBL document CHEMBL2218924, “A broad activity screen in support of a chemogenomic map for kinase signalling research and drug discovery” (Biochem J, 2013).
